For some assays here: Potency and affinity values are given separately. Activity calls are given as the source filed them.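 Rule for the calls, unless noted: active = primary screen hit whose calcium fluorescence ratio, in both repeats, exceeds the weak agonist control mean by 3 SD; inactive = the rest.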
Experiments:
[1] = system: TRPC4 beta (transient receptor potential cation channel C4), mouse; assay: activators of mouse TRPC4 channel, confirmation, cell-based, Fluo4 calcium, HEK293 TRPC4beta/mu-opioid, duplicates, 10 µM (AID 2426;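 active = fluorescence ratio normalized to control raised more than 50% in primary screen plus both repeat runs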); details: Fluo4 calcium fluorescence, at 10 µM; stronger effect = higher value
[2] = system: transient receptor potential cation channel C4 beta (TRPC4), mouse; assay: activators of mouse TRPC4 channel, confirmation, cell-based, second round, Fluo4, HEK293 TRPC4beta/mu-opioid, 1 µM (AID 2461;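 active = primary screen active and over 50% activation in each of two duplicate runs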); details: Fluo4 calcium fluorescence, at 1 µM; stronger effect = higher value
[3] = system: TRPC4 (transient receptor potential cation channel C4 beta), mouse; assay: positive allosteric modulators of mouse TRPC4, confirmation, cell-based, second round, Fluo-4, HEK293 TRPC4beta/mu-opioid, 1 µM (AID 2554;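 active = primary screen hit whose fluorescence ratio, in both repeats, exceeds the weak agonist control mean by 3 SD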); details: DAMGO EC20, Fluo-4 calcium flux, at 1 µM; stronger effect = higher value
[4] = system: TRPC4 beta (transient receptor potential cation channel C4), mouse; assay: positive allosteric modulators of mouse TRPC4, confirmation, cell-based, Fluo-4, HEK293 TRPC4beta/mu-opioid (AID 2555); details: DAMGO EC20, Fluo-4 calcium flux, at 10 µM; stronger effect = higher value
[5] = biological target: Short transient receptor potential channel 4 (Mus musculus) (UniProt Q9QUQ5); assay: inhibitors of mouse TRPC4 channel, confirmation, cell-based, Fluo4, HEK293 TRPC4beta/mu-opioid (AID 2636;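 active = calcium signal cut by more than 3 SD below the full-agonist control yet still positive, in both repeats and the earlier primary screen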); details: DAMGO, Fluo4 calcium flux, at 10 µM; stronger effect = higher value
Chain of Short transient receptor potential channel 4 (Mus musculus) (Q9QUQ5 whole entry, looked up): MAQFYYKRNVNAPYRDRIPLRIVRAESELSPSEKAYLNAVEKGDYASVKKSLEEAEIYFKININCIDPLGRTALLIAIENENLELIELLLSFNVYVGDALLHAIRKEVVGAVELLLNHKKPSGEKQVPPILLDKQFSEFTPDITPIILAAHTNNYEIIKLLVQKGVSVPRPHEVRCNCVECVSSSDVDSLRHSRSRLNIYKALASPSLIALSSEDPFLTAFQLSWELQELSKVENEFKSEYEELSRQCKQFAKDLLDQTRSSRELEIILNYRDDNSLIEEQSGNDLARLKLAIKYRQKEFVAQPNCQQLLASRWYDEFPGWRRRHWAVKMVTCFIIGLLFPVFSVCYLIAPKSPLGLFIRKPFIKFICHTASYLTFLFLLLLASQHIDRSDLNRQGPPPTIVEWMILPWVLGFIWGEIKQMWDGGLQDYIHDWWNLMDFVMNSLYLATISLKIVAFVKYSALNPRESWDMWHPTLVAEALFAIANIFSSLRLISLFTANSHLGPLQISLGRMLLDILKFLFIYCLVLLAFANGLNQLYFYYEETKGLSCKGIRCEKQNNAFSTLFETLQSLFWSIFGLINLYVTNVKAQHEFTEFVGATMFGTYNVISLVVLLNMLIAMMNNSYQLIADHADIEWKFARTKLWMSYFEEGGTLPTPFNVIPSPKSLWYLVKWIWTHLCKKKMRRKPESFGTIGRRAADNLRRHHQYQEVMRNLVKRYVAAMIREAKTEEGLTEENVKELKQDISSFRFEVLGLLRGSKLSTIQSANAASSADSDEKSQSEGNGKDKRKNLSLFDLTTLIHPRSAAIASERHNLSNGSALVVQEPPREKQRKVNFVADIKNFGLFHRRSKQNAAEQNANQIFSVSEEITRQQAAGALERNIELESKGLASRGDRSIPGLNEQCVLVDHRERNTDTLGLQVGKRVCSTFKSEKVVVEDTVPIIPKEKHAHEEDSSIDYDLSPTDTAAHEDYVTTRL

[6] = biological target: Short transient receptor potential channel 4 (Mus musculus) (UniProt Q9QUQ5); assay: inhibitors of mouse TRPC4 channel, confirmation, cell-based, second round, Fluo4, HEK293 TRPC4beta/mu-opioid, 1 µM (AID 2637;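 active = calcium signal ratio cut to more than 3 SD under the fully stimulated control mean yet still positive, in both repeats and the primary screen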;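 for inhibition: percent of integrated ratio relative to wells lacking test compound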); details: Fluo4 calcium flux, DAMGO, at 1 µM; stronger effect = higher value
[7] = biological target: Short transient receptor potential channel 4 (Mus musculus) (UniProt Q9QUQ5); assay: mouse TRPC4 channel activators, dose response, cell-based, HEK293 TRPC4/mu-opioid, Fluo-4 calcium (AID 434937;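 active = primary screen activator hit with a dose response curve and TRPC4 channel activation at any tested dose; inactive = no activation, no dose response, or not a primary hit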)
[8] = biological target: Short transient receptor potential channel 4 (Mus musculus) (UniProt Q9QUQ5); assay: TRPC4 positive allosteric modulators, dose response, cell-based, HEK293 TRPC4/mu-opioid, Fluo-4 calcium, EC20 DAMGO (AID 434941;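 active = earlier screen potentiator hit that boosts the TRPC4 ion channel at some dose, with a dose response; inactive = no potentiation, no dose response, or not a prior hit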;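 note: calcium entry triggered by an EC20 dose of DAMGO at the co-expressed mu-opioid receptor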)
[9] = biological target: Short transient receptor potential channel 6 (Mus musculus) (UniProt Q61143); assay: inhibition of mouse TRPC6 channel, confirmation, selectivity assay for TRPC4 inhibitor project, cell-based, HEK293, membrane potential dye, duplicate (AID 434948;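 active = active in primary screen and both duplicates, each dropping signal beyond three positive-control SD with fluorescence still positive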); details: HEK293 TRPC6, membrane potential dye fluorescence, at 10 µM, stimulated with maximal-effect acetylcholine; stronger effect = higher value
Chain of Short transient receptor potential channel 6 (Mus musculus) (Q61143 whole entry, looked up): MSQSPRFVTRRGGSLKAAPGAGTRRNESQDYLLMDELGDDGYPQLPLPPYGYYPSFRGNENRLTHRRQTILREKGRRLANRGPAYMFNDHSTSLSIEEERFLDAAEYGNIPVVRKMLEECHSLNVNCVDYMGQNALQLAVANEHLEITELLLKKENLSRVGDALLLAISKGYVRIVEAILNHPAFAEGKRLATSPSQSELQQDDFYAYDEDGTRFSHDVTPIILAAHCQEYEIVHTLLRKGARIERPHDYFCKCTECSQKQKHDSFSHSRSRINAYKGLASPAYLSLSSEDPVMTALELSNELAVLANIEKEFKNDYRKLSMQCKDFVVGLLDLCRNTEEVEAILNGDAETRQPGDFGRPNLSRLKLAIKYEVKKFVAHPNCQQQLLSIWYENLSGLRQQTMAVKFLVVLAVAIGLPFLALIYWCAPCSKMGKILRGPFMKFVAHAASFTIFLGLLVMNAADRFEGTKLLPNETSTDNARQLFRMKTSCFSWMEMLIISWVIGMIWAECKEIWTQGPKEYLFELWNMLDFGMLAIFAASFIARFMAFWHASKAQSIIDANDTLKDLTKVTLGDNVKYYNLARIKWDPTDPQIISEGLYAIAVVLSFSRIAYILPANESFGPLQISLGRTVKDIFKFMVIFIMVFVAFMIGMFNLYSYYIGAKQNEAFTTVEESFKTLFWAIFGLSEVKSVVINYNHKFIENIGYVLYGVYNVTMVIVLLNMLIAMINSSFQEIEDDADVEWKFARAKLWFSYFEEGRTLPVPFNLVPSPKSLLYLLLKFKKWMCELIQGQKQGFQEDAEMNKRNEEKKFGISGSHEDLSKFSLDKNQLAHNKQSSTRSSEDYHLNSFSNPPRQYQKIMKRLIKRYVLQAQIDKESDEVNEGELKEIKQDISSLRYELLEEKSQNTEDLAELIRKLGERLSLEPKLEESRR

[10] = biological target: Short transient receptor potential channel 6 (Mus musculus) (UniProt Q61143); assay: activation of mouse TRPC6 channel, confirmation, selectivity assay for TRPC4 activator project, cell-based, HEK293, membrane potential dye, duplicate (AID 434950;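 active = membrane potential signal rise above negative control mean plus 3 SD in both duplicates, also active in the earlier TRPC4 screen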); details: HEK293 TRPC6, membrane potential fluorescence, at 10 µM; stronger effect = higher value
[11] = biological target: Short transient receptor potential channel 6 (Mus musculus) (UniProt Q61143); assay: TRPC6 potentiation by TRPC4 potentiator hits, confirmation, selectivity assay for TRPC4 potentiator project, HEK293 cells, membrane potential dye, duplicate (AID 434952;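 active = compound raising the membrane signal above positive-control mean plus 3 SD in both repeats, and a primary screen hit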); details: HEK293 TRPC6, membrane potential dye fluorescence, at 10 µM, maximal acetylcholine added after compound; stronger effect = higher value
[12] = biological target: Short transient receptor potential channel 4 (Mus musculus) (UniProt Q9QUQ5); assay: calcium flux activators in TRPC4/5HT1a cells, counter-screen for TRPC4 activator project, cell-based, second counter screen, HEK293 TRPC4/5HT1a, Fluo-4 (AID 434977;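 active = calcium signal rise above buffer-control mean plus 5 SD in both duplicates, and also a hit in the primary screen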); details: Fluo-4 calcium flux, at 10 µM; stronger effect = higher value
[13] = calcium flux inhibitors in TRPC4/5HT1a cells, confirmation, counter-screen for TRPC4 inhibitor project, cell-based, second counter screen, HEK293 TRPC4/5HT1a, Fluo-4 (AID 434978;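 active = primary screen active whose calcium signal fell more than 3 SD beyond the full-serotonin control mean in both duplicate plates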;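 for outcome: serotonin given first at submaximal then at maximal dose after compound preincubation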); details: Fluo-4 calcium flux, at 10 µM, serotonin added to trigger calcium flux; stronger effect = higher value
[14] = system: TRPC4 (mouse), co-expressed with 5HT1a in HEK293; assay: calcium flux potentiators in TRPC4/5HT1a cells, confirmation, counter-screen for TRPC4 potentiator project, cell-based, second counter screen, HEK293 TRPC4/5HT1a, Fluo-4 (AID 434979;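 active = signal rise over 3 SD above mean of control wells given weak agonist, in both repeats and first screen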); details: Fluo-4 calcium flux, at 10 µM, serotonin added at its EC20 dose; stronger effect = higher value
[15] = calcium flux activation in mu-opioid HEK293 cells, confirmation, counter-screen for TRPC4 activator project, cell-based, HEK293 mu-opioid receptor line (AID 449723;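 active = hit in primary screen, with calcium signal over 5 SD above buffer well mean in both duplicates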;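 note: counter screen cells carry the mu-opioid receptor alone and lack TRPC4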); details: Fluo-4 calcium fluorescence, at 10 µM; stronger effect = higher value
[16] = calcium flux enhancement in mu-opioid HEK293 cells, confirmation, counter-screen for TRPC4 allosteric potentiator project, cell-based, HEK293 mu-opioid receptor line (AID 449724;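 active = calcium signal rise more than 3 SD above the low-dose agonist control mean, in both duplicate plates and the primary screen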); details: Fluo-4 calcium flux, at 10 µM, compound added before EC20 DAMGO stimulus; stronger effect = higher value

Row | SMILES | outcome [1] | outcome [2] | outcome [3] | outcome [4] | inhibition [5] | outcome [6] | outcome [7] | outcome [8] | outcome [9] | outcome [10] | outcome [11] | outcome [12] | inhibition [13] | outcome [14] | outcome [15] | outcome [16] | inhibition [6] | outcome [13] | inhibition [9]
1 | O=C(CN1CCCCC1)N1c2ccccc2Oc2ccccc21 | inactive | inactive | inactive | inactive | 95% (active) | inactive | inactive | inactive | inactive | inactive | inactive | inactive | 9.39% (active) | inactive | inactive | inactive | – | – | –
2 | CC(C)C1=Nc2cccc3cccc(c23)N1 | inactive | inactive | inactive | inactive | 95% (active) | – | inactive | inactive | inactive | inactive | inactive | inactive | 17.1% (active) | inactive | inactive | inactive | 49% (active) | – | –
3 | CC(C)c1nc(CNC(=O)CC2C(=O)NCCN2Cc2ccc(F)cc2Cl)cs1 (centres undefined) | inactive | inactive | inactive | inactive | 92% (active) | inactive | inactive | inactive | inactive | inactive | inactive | inactive | – | inactive | inactive | inactive | – | inactive | –
4 | Cc1nn(-c2cccc(Cl)c2)c2nc(C(F)(F)F)[nH]c(=O)c12 | inactive | inactive | inactive | inactive | 95% (active) | – | inactive | inactive | inactive | inactive | inactive | inactive | 34.8% (active) | inactive | inactive | inactive | 56% (active) | – | –
5 | CC(C)Oc1cccc(C(=O)C2CCCN(Cc3cnn(C(C)C)c3)C2)c1 (centres undefined) | inactive | inactive | inactive | inactive | 93% (active) | – | inactive | inactive | inactive | inactive | inactive | inactive | – | inactive | inactive | inactive | 47% (active) | inactive | –
6 | Cc1ccc(C(=O)NC(=S)Nc2c(C)ccc3nsnc23)cc1 | inactive | inactive | inactive | inactive | 86% (active) | – | inactive | inactive | inactive | inactive | inactive | inactive | 18.1% (active) | inactive | inactive | inactive | 45% (active) | – | –
7 | Cc1cc(C)c2nc(C)cc(N/N=C/c3ccc(O)cc3)c2c1 | inactive | inactive | inactive | inactive | 91% (active) | inactive | inactive | inactive | – | inactive | inactive | inactive | – | inactive | inactive | inactive | – | inactive | 35% (active)
8 | CCOC(=O)CSc1nc2c(sc(=S)n2Cc2ccco2)c(=O)n1-c1ccccc1 | inactive | inactive | inactive | inactive | 68% (active) | – | inactive | inactive | inactive | inactive | inactive | inactive | – | inactive | inactive | inactive | 42% (active) | inactive | –
9 | CCn1c2ccccc2c2cc(/C=N/NC(=O)c3cc(O)cc(O)c3)ccc21 | inactive | inactive | inactive | inactive | 78% (active) | – | inactive | inactive | inactive | inactive | inactive | inactive | 43% (active) | inactive | inactive | inactive | 43% (active) | – | –
10 | Brc1ccc(CN2C3=NCCCN3c3ccccc32)cc1 | inactive | inactive | inactive | inactive | 96% (active) | – | inactive | inactive | inactive | inactive | inactive | inactive | 9.36% (active) | inactive | inactive | inactive | 75% (active) | – | –
11 | N/C(Cc1cccc2ccccc12)=N\OC(=O)c1cccs1 | inactive | inactive | inactive | inactive | 54% (active) | – | inactive | inactive | inactive | inactive | inactive | inactive | – | inactive | inactive | inactive | 55% (active) | inactive | –
12 | N#Cc1c(N2CCCCC2)nc(N)c2c(N)nc3c(c12)CC(c1ccccc1)O3 (centres undefined) | inactive | inactive | inactive | inactive | 87% (active) | – | inactive | inactive | inactive | inactive | inactive | inactive | 31.5% (active) | inactive | inactive | inactive | 49% (active) | – | –
13 | COc1ccc(Nc2cc(C)nc3ccc(OC)cc23)cc1 | inactive | inactive | inactive | inactive | 91% (active) | inactive | inactive | inactive | – | inactive | inactive | inactive | – | inactive | inactive | inactive | – | inactive | 29.5% (active)
14 | O=C(c1cccc(C(F)(F)F)c1)C1CCCN(Cc2cccn2-c2ccccn2)C1 (centres undefined) | inactive | inactive | inactive | inactive | 72% (active) | inactive | inactive | inactive | – | inactive | inactive | inactive | 29.2% (active) | inactive | inactive | inactive | – | – | 43% (active)

Source: PubChem BioAssay
